# Most compounds without a hit are left out; they make up all but 14% or so of the library.
# Marburg entry inh: blocks Marburg virus binding to or entry into cells. Marburg virus pseudotyped entry inhibition, cell reporter. Potency, µM (series often up to 37.8 µM), for inactives: at the top dose activity change, negative = inhibition, most hits filed as inhibitors. 1.8% of 300,000 active. AID 540276; calls by dose curve; tested in HEK293 cells; note: potency is the fitted concentration of half-maximal effect; % is set by controls: 0 for no effect and ±100 for the full control effect
# LASV entry inh: inhibitors of Lassa virus binding or cell entry; Lassa virus pseudotype entry inhibition, cell reporter; Potency, µM (titrated, usually from 37.9 µM), for inactives: top-dose activity change, negative = inhibition, actives largely listed as inhibitors; 1.2% of 300,000 active; AID 540256; calls by dose curve; tested in HEK293 cells; note: potency is the fitted concentration of half-maximal effect; % is set by controls: 0 for no effect and ±100 for the full control effect; nearly all actives have a fitted effect of over 50% in size
# HCMV antiviral: human cytomegalovirus inhibition. HFF cells, HCMV-luciferase reporter, 72 h; active compounds read low. activity change, negative = inhibition, % at 57.5 µM. 4.5% of 410,000 active. AID 1259415; in the data active = activity change below about -60%; inconclusive = no clear call, values can overlap the other calls; inactive = above about -39%; note: % is set by controls: 0 for no effect and ±100 for the full control effect
#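 Inhibition of viral replication was scored as loss of reporter luminescence in HFFs infected with HCMV-luciferase (MOI 1 PFU/cell) for 72 h; compounds tested at 2 doses, normalized to buffer and Salinomycin controls.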
# Pf growth 96h: inhibits malaria parasite growth, 96 h; P. falciparum luciferase reporter growth, 96 h; Potency, µM (doses to about 28.7 µM), for inactives: at the highest dose activity change, negative = inhibition, actives largely listed as inhibitors; 6.9% of 320,000 active; note: potency is the fitted concentration of half-maximal effect; % is set by controls: 0 for no effect and ±100 for the full control effect
#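 Infected RBCs, 2% Hct / 0.05% parasitemia final; luciferase-reporter P. falciparum; cpd 96 h, 37 C, 5% CO2; luciferase detection reagent; luminescence.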
# Pf growth 48h: P. falciparum growth inhibition at 48 hours (one generation). P. falciparum luciferase growth in erythrocytes, 48 h. Potency, µM (top dose mostly 28.7 µM), for inactives: at the top dose activity change, negative = inhibition, hits mostly inhibitors. 5.9% of 310,000 active. AID 504832; note: potency is the fitted concentration of half-maximal effect; % is set by controls: 0 for no effect and ±100 for the full control effect
#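 Read-out is firefly luciferase luminescence from an integrated reporter in P. falciparum, so falling signal marks reduced parasite growth. Infected erythrocytes were at 2% hematocrit and 0.1% parasitemia (final) in Albumax-supplemented RPMI 1640.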
# HCV inh: inhibitors of hepatitis C virus infection; Huh7.5.1 HCVcc-Cre infection, luciferase reporter, 44 h; Potency, µM (top dose mostly 41.8 µM), inactives show at the top dose activity change, negative = inhibition, usual class: inhibitors; 3.4% of 340,000 active; AID 651820; note: potency is the fitted concentration of half-maximal effect; % is set by controls: 0 for no effect and ±100 for the full control effect
#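 Cells seeded at 1,000/well and cultured 4 h, then compounds added followed by HCVcc-Cre virus (~0.5 moi). After 44 h further culture, luciferase substrate was added, plates held 15 min at room temperature, and luminescence read for 15 sec.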
# HCV inh confirm: HCV inhibition, cherry-pick confirmation | shares compounds with HCV inh | HCVcc-Cre infectious virus cell assay, luciferase, inhibition | Potency, µM (titrated, usually from 41.8 µM), for inactives: at the top dose activity, negative = inhibition, usual class: inhibitors | 78% of 640 active; note: potency is the fitted concentration of half-maximal effect; nearly all actives have a fitted effect of over 80% in size
# HCV cytotox: toxic to HCV host cells, flagging false HCV inhibitors. Potency, µM (highest dose often 41.8 µM), without a hit: at the top dose activity change, negative = cytotoxicity, most hits filed as inhibitors. shares compounds with HCV inh. 22% of 640 active. HCV host cell line cytotoxicity counterscreen. AID 720576;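 note: potency is the fitted concentration of half-maximal effect; 44 h compound exposure; % is set by controls: 0 for no effect and ±100 for the full control effect; nearly all actives have a fitted effect of over 55% in size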
# * marks the source's active call; other numbers are inactive results; i = inactive; ? = inconclusive; / = no result shown; + = active, no number; [ ] = remark or other dose. Unless noted, calls come from the whole dose curve; as a rule, active = well fitted curve in the direction sought with a large enough effect; inconclusive = small, poorly fitted or top-dose-only effect, or another doubt; inactive = no such curve, though single readings can be large; an effect the other way counts as inactive or inconclusive.
SMILES,Marburg entry inh,LASV entry inh,HCMV antiviral,Pf growth 96h,Pf growth 48h,HCV inh,HCV inh confirm,HCV cytotox
COc1ccc(NC(=O)Cn2c(=O)n(-c3ccc(C)cc3)c(=O)c3c2c2cc(C)ccc2n3C)cc1,/,23.6%[46.1 µM],17.7,/,/,/,/,/
Cc1cc(SCC(=O)NCc2ccc(Cl)cc2)nc(=O)[nH]1,/,27.0%[46.1 µM],20.5,/,/,/,/,/
Nc1ncnc2c1ncn2[C@@H]1O[C@H](CNC(=O)OC[C@@H](N)Cc2ccccc2)[C@@H](O)[C@H]1O,/,/,-4.7,/,/,/,/,/
C/C(=N\NC(=S)Nc1cc(S(=O)(=O)N2CCOCC2)ccc1Cl)c1ccccc1F,?,?,-91.5*,-23.6%,76.8%,?,22.3µM*,?
CCc1ccc(NC(=O)c2ccc(CN3CC(=O)N4CCCCC4C3=O)cc2)cc1 (stereo not given),/,6.0%[46.1 µM],-31.1,/,/,/,/,/
CCc1ccc(N(CC)C(=O)Cn2nc(Cc3cccnc3)c3ccccc3c2=O)cc1,-7.2%[46.1 µM],4.1%[46.1 µM],-23.4,/,/,/,/,/
CC(C)Cn1c(CCC(N)=O)nnc1SC(C)C(=O)Nc1ccc2c(c1)OCO2 (stereo not given),/,/,5.6,11.2%,-4.9%,1.3%,/,/
CCOc1ccccc1CNC(=O)c1ccc(Sc2ccc(Cl)cc2)c(NC(C)=O)c1,-22.2%,-0.7%,-22.3,?,-4.1%,?,12.5µM*,18.3%
N=c1scc(-c2ccccc2)n1/N=C/c1ccco1,?,-18.6%,7.5,?,0.0%,?,25µM*,-29.6%
CC(C)C(C(=O)NCC1CCCO1)N(CC1CCCO1)C(=O)CNS(=O)(=O)c1ccccc1 (stereo not given),0.1%[46.1 µM],25.9%[46.1 µM],-12.1,-2.7%,-2.2%,14.0%,/,/
O=C(CCCn1c(=O)c2sccc2n(Cc2ccc(Cl)cc2)c1=O)NCc1ccc2c(c1)OCO2,2.5%[46.1 µM],22.9%[46.1 µM],?,/,/,/,/,/
O=C(Nc1ccc2c(c1)Cc1ccccc1-2)c1cccnc1,-2.8%,?,29.3,63.3%,42.6%,6.31µM*,-21.5%,-22.9%
COc1cccc(-c2nc(CS(=O)CC(=O)NCCc3ccccc3)c(C)o2)c1 (stereo not given),/,/,-26.0,-11.3%,5.0%,-1.8%,/,/
CCOC(=O)c1cc(-c2ccco2)nc2c1c(C)nn2CCC#N,-25.2%,-3.0%,-10.3,?,8.28µM*,?,?,9.7%
CCOC(=O)N1CCN(C/C(Cl)=C/c2ccccc2)CC1,21.5%,?,120.7,-29.6%,39.9%,-12.5%,/,/
COc1ccc(N2CCN(CCCNC(=O)C3CCC(CNc4nc(=S)[nH]c5ccccc45)CC3)CC2)cc1 (stereo not given),?,?,14.2,-26.5%,?,2.51µM*,6.28µM*,22.3µM*
Cc1cccc(Cn2c(NCCO)nc3c2c(=O)n(C)c(=O)n3C)c1,?,-28.5%,-74.7*,1.8%,/,1.78µM*,3.96µM*,2.5µM*
N#Cc1c(C(F)(F)F)cc(-c2cccs2)nc1SCc1ccccc1F,2.0%[46.1 µM],6.6%[46.1 µM],-6.9,/,/,/,/,/
COc1cc(NC(=O)c2ccccc2OCc2ccccc2)cc(OC)c1OC,/,/,4.4,-19.0%,9.28µM*,?,14.1µM*,12.3%
CC1C(=O)C(C)(C)C(=O)OC1c1ccccc1 (stereo not given),/,/,-38.7,58.8%,34.8%,6.5%,/,/
COc1ccc(N(CC(=O)Nc2cccc(Cl)c2C)S(=O)(=O)c2c(C)nn(C)c2C)cc1,-13.0%[46.1 µM],-11.9%[46.1 µM],-14.1,/,/,/,/,/
COC(=O)/C(C#N)=C\c1c(OC)[nH]c2ccccc12,/,/,?,30.8%,-10.3%,3.98µM*,11.2µM*,23.0%
CC(C)(CO)C(O)C(=O)NCCCC(=O)O (stereo not given),/,/,/,-17.3%,-92.3%,/,/,/
CCNC(=S)/N=C(\N)Nc1nc(C)c2cc(C)ccc2n1,?,/,116.0,9.2%,?,3.16µM*,?,-28.9%
Cc1cc(C)cc(N=c2c([N+](=O)[O-])nn(-c3ccc(Cl)cc3)n2O)c1,-24.7%,-20.9%,22.9,-14.0%,-7.4%,?,15.8µM*,22.0%
SMILES,Marburg entry inh,LASV entry inh,HCMV antiviral,Pf growth 96h,Pf growth 48h,HCV inh,HCV inh confirm,HCV cytotox
O=S(=O)(c1ccccc1)c1nnn2c1nc(NC1CCN(Cc3ccccc3)CC1)c1ccccc12,/,/,-17.8,?,?,8.91µM*,14.1µM*,-11.3%
COc1ccc(S(=O)(=O)Nc2cccc(-c3ccc(N4CCCCCC4)nn3)c2)c(OC)c1,/,-29.4%[46.1 µM],-23.5,?,-3.7%,3.55µM*,19.9µM*,-15.3%
O=C(NCc1ccccc1)c1cc2nc(C3CC3)cc(C(F)(F)F)n2n1,?,-14.6%,7.9,i,?,-26.2%,/,/
CCOc1cc(CNC(C)(C)C)ccc1OCC(=O)Nc1cccc(C(F)(F)F)c1,?,-9.1%[46.1 µM],-20.3,43.3%[1.15 µM],6.57µM*,?,3.15µM*,17.4%
CC(=O)CSc1nc2nccnc2[nH]1,/,/,-0.8,/,/,/,/,/
CCOc1ccccc1C(=O)N1CCN(CCc2ccccn2)CC1,-9.7%[46.1 µM],-1.1%[46.1 µM],2.8,/,/,/,/,/
CC1CN(C)C(C)CC1OC(=O)C(c1ccccc1)c1ccccc1 (stereo not given),/,/,-6.4,/,/,?,25µM*,-21.8%
Cn1c(SCC(=O)NCC2CCCO2)ncc(C(=O)Nc2ccccc2)c1=O (stereo not given),?,-13.9%,-1.8,?,20.4%,5.01µM*,8.8%,38.9%
COc1ccc(NC(=O)COC(=O)c2c3c(nc4ccccc24)CCCC3)cc1Cl,?,?,?,/,11.7µM*,4.47µM*,4.99µM*,31.5µM*
CCOC(=O)CC(=O)CSc1nc2sc(C)cc2c(=O)n1Cc1ccco1,-4.7%,-0.1%,-25.2,/,4.65µM*,?,11.2µM*,25.0%
CN(Cc1ccccc1)C(=O)COC(=O)c1cc(=O)c2ccccc2o1,-4.4%,3.3%,17.4,/,/,?,/,/
Clc1cccc(CSc2nncn3c2cc2sccc23)c1,/,-1.7%[46.1 µM],?,/,/,/,/,/
O=C(N/N=C/c1ccc[nH]1)c1ccccc1[N+](=O)[O-],27.1%,?,?,?,15.9%,19.6%,/,/
CCN1/C(=C\C(=S)Nc2ccccc2)Sc2ccccc21,?,?,-60.9*,23.6%,-3.0%,6.31µM*,14.1µM*,?
CCCCCn1c(=O)[nH]c2cc(C(=O)NCCCN3CCC(C)CC3)ccc2c1=O,?,-19.9%,13.9,?,?,4.47µM*,15.8µM*,38.9%
[O-][n+]1onc2c3cc(-c4ccccc4)nnc3ccc21,-14.1%,-5.8%,-99.0*,10.6%,38.1%,?,?,-20.5%
